Reference: PubChem BioAssay AID1159580 (chemical genetic matrix, 2015)
Values joined by “and” are separate entries in the source; they are usually repeats but may differ in a detail not shown here. Equal values may be shown once. Screen size: about 5,500 compounds; about 2,000 (36%) were called active. Roughly 18% stayed inconclusive and do not appear here. Rule as the data show it: active = normalized growth mostly below about 0.91 (no sharp cut-off); inconclusive = no clear call, values can overlap the other calls; inactive = mostly above about 0.92. This is one part of the list.

Experiment: chemical genetic growth profiling, strain panel (AID 1159580);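 also: tested at 20 µM; growth read once vehicle control cultures reached saturation at 30 °C; 1 = growth at the plate median or of vehicle wells; lower values mean less growth of the strain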
Conditions: S. cerevisiae deletion strains, growth OD

Measured: normalized growth

CO[C@H]1C[C@H](O[C@H]2[C@H](C)[C@@H](OC3O[C@H](C)C[C@H](N(C)C)[C@H]3O)[C@@H](C)C[C@]3(CO3)C(=O)[C@H](C)[C@@H](O)[C@@H](C)[C@@H](C)OC(=O)[C@@H]2C)O[C@@H](C)[C@@H]1O (some centres not stated)
inactive: locus YAL013W, strain DEP1, active compounds read low 1.01 | locus YAL021C, strain ccr4, active compounds read low 1.03 | locus YAL026C, strain drs2, active compounds read low 0.991 | locus YAL030W, strain snc1, active compounds read low 1.01 | locus YBL061C, strain skt5, active compounds read low 1 | locus YBR009C, strain hhf1, active compounds read low 0.96 | locus YBR021W, strain FUR4, active compounds read low 0.994 | locus YBR023C, strain chs3, active compounds read low 1.02 | locus YBR171W, strain sec66, active compounds read low 0.996 | locus YBR229C, strain ROT2, active compounds read low 1.02 | locus YBR231C, strain swc5, active compounds read low 1.02 | locus YBR279W, strain paf1, active compounds read low 1.01 | locus YCL011C, strain gbp2, active compounds read low 0.998 | locus YCL016C, strain dcc1, active compounds read low 1.02 | locus YCL029C, strain bik1, active compounds read low 1 | locus YCL061C, strain MRC1, active compounds read low 1.02 | locus YCL069W, strain vba3, active compounds read low 1 | locus YCR088W, strain abp1, active compounds read low 1.01 | locus YDL005C, strain med2, active compounds read low 1.02 | locus YDL035C, strain GPR1, active compounds read low 1.01 | locus YDL040C, strain nat1, active compounds read low 1.01 | locus YDL074C, strain BRE1, active compounds read low 1.02 | locus YDL101C, strain DUN1, active compounds read low 1.02 | locus YDL134C, strain PPH21, active compounds read low 1.01 | locus YDL185W, strain tfp1, active compounds read low 1.01 | locus YDL192W, strain arf1, active compounds read low 1.01 | locus YDR001C, strain nth1, active compounds read low 1 | locus YDR069C, strain doa4, active compounds read low 1.03 | locus YDR101C, strain arx1, active compounds read low 1 | locus YDR137W, strain rgp1, active compounds read low 0.998 | locus YDR150W, strain NUM1, active compounds read low 1 | locus YDR159W, strain sac3, active compounds read low 0.994 | locus YDR162C, strain NBP2, active compounds read low 1.01 | locus YDR195W, strain ref2 1.01 | locus YDR297W, strain sur2, active compounds read low 1.01 | locus YDR318W, strain mcm21, active compounds read low 1.01 | locus YDR334W, strain swr1, active compounds read low 0.995 | locus YDR335W, strain msn5, active compounds read low 0.998 | locus YDR388W, active compounds read low 0.991 | locus YDR392W, strain spt3, active compounds read low 0.945 | locus YDR502C, strain sam2, active compounds read low 1.02 | locus YEL003W, strain gim4, active compounds read low 0.987 | locus YEL037C, strain rad23, active compounds read low 0.994 | locus YEL061C, strain CIN8 (second series), active compounds read low 0.999 | locus YEL061C, strain CIN8, active compounds read low 1 | locus YER015W, strain faa2, active compounds read low 0.992 | locus YER016W, strain bim1, active compounds read low 1.02 | locus YER110C, active compounds read low 0.986 | locus YER111C, strain swi4, active compounds read low 1 | locus YER155C, strain BEM2 (second series), active compounds read low 1.02 | locus YER155C, strain BEM2, active compounds read low 1 | locus YER167W, strain BCK2, active compounds read low 1.01 | locus YFR010W, strain ubp6, active compounds read low 0.988 | locus YGL078C, strain dbp3, active compounds read low 1 | locus YGL086W, strain mad1, active compounds read low 0.995 | locus YGL167C, strain pmr1, active compounds read low 0.994 | locus YGL173C, strain kem1, active compounds read low 1 | locus YGL227W, strain vid30, active compounds read low 1.02 | locus YGL240W, strain doc1, active compounds read low 1.03 | locus YGL248W, strain PDE1, active compounds read low 1.02 | locus YGL253W, strain hxk2, active compounds read low 1.02 | locus YGR078C, strain PAC10, active compounds read low 1.02 | locus YGR135W, strain pre9, active compounds read low 1.01 | locus YGR229C, strain SMI1, active compounds read low 1.03 | locus YGR252W, strain gcn5, active compounds read low 1.14 | locus YHR013C, strain ard1, active compounds read low 1.02 | locus YHR027C, strain rpn1, active compounds read low 0.999 | locus YHR030C, strain SLT2, active compounds read low 1.01 | locus YHR079C, strain IRE1 (second series), active compounds read low 0.989 | locus YHR079C, strain IRE1, active compounds read low 1.01 | locus YHR094C, strain hxt1, active compounds read low 0.98 | locus YHR129C, strain ARP1, active compounds read low 0.998 | locus YHR142W, strain chs7, active compounds read low 0.972 | locus YHR200W, strain rpn10, active compounds read low 1.01 | locus YIL066C, strain RNR3, active compounds read low 1.02 | locus YIL073C, strain SPO22, active compounds read low 1.05 | locus YIL125W, strain kgd1, active compounds read low 1 | locus YIR030C, strain dcg1, active compounds read low 0.993 | locus YJL092W, strain hpr5, active compounds read low 1.01 | locus YJL095W, strain BCK1 (second series), active compounds read low 1.01 | locus YJL095W, strain BCK1, active compounds read low 1.03 and 0.995 | locus YJL115W, strain asf1, active compounds read low 0.991 | locus YJL129C, strain trk1, active compounds read low 1 | locus YJL134W, strain LCB3, active compounds read low 1 | locus YJL154C, strain vps35, active compounds read low 1 | locus YJL164C, strain tpk1, active compounds read low 0.982 | locus YJL166W, strain qcr8, active compounds read low 1.03 | locus YJL168C, strain set2, active compounds read low 0.987 | locus YJL187C, strain SWE1 (second series), active compounds read low 1.02 | locus YJL187C, strain SWE1, active compounds read low 1 | locus YJR043C, strain POL32, active compounds read low 1.02 | locus YJR066W, strain TOR1, active compounds read low 0.981
